Drawing on PubChem BioAssay AID1851 (National Center for Advancing Translational Sciences (NCATS), 2009), this text covers AC50 and activity, negative = inhibition for 78 compounds.

“And” between values parts separate entries of the source, which are not always exact repeats. Equal values may be shown once. The whole screen tested about 16,000 compounds, of which about 5,800 (36%) were called active. Roughly 23% stayed inconclusive and do not appear here. The list shows a part of the results. Values without a mark were called inactive. Calls come from the whole dose curve; as a rule, active = well fitted curve in the direction sought with a large enough effect; inconclusive = small, poorly fitted or top-dose-only effect, or effect the other way; inactive = no such curve, though single readings can be large or run the other way.
% is set by controls: 0 for no effect and ±100 for the full control effect.

The target of this assay is Cytochrome P450 2C19 (Homo sapiens) (UniProt P33261). As to the kind of experiment: Cytochrome panel assay with activity outcomes. The settings on record: recombinant CYP, pro-luciferin dealkylation, luminescence, p450-cyp2c19; series mostly up to 57.1 µM.
Chain of Cytochrome P450 2C19 (Homo sapiens) (P33261 whole entry, looked up): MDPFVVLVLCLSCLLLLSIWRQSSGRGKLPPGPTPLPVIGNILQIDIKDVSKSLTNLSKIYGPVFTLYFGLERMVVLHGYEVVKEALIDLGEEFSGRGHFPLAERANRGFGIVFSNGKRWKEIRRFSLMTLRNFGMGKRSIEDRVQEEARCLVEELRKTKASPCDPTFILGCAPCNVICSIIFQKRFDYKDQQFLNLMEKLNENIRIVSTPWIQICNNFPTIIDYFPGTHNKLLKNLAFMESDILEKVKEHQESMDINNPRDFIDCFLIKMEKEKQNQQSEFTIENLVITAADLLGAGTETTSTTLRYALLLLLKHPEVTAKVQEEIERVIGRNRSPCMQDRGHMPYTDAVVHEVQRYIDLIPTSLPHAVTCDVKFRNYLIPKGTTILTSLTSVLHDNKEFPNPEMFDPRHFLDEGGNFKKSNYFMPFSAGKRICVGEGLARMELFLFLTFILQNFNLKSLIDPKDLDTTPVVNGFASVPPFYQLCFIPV
Take `CCn1c(-c2ccccc2Cl)nn(CC(=O)Nc2cc(Cl)ccc2Cl)c1=S`: the AC50 is 1.78 µM (active). For `Cc1nn(C)c(Cl)c1NC(=O)OCc1ccc(Cl)cc1Cl`, the AC50 was 2.24 µM (active). Turning to `O=[N+]([O-])c1ccc(N2CCN(CCOc3nonc3-c3ccccc3)CC2)c(Cl)c1`, the AC50 was 4.47 µM (active).

Regarding `Cc1c(Cl)c([N+](=O)[O-])nn1Cc1ccc(C(=O)N/N=C\c2cc(Cl)ccc2O)o1`, the AC50 is 1.78 µM (active).

On to `OC[C@@H]1O[C@@H](n2cnc3cncnc32)[C@@H](O)[C@H]1O`, for which the AC50 entry was “inactive”.

In the case of `CCOC(=O)c1c2c(n3ccccc13)C(=O)c1ccccc1C2=O`, the activity, negative = inhibition is 0.385% [at 11.4 µM]. For `COc1cccc(Cn2c(=O)c(-c3cccs3)nc3cnc(N4CCNCC4)nc32)c1`, the AC50 was 31.6 µM (active). As to `C=CCNC(=O)c1ccc(Cn2c(=S)[nH]c3cc4c(cc3c2=O)OCO4)cc1`, the AC50 entry is “inactive”. As for `N[C@H](C(=O)O)[C@H](O)C(=O)O`, the AC50 result is “inactive”. On to `CC(=O)OC[C@@H]1O[C@H](C/C=N\O[C@@H](C)c2cn([C@H](CO)Cc3ccccc3)nn2)C=C[C@@H]1OC(C)=O`, for which the activity, negative = inhibition was 25.9% [at 11.4 µM] and 17.9% [at 11.4 µM]. Turning to `COC(=O)[C@@H](NC(=O)Nc1ccc(C(C)=O)cc1)C(C)C`, the AC50 was 17.8 µM (active).

For `Cc1ccc(N2CCN(CCC(=O)O)CC2)cc1`, the activity, negative = inhibition was 10.7% [at 11.4 µM]. Regarding `CN(C)Cc1cc(O)c(O)c(CN(C)C)c1`, the activity, negative = inhibition was -24% [at 11.4 µM]. Consider `O=C1C=C[C@@H](O)[C@H]2[C@@H]3C(=O)N(c4cccc(Oc5ccccc5)c4)C(=O)[C@@H]3CC[C@H]12`, for which the activity, negative = inhibition was -33.5% [at 11.4 µM]. For the compound `N=c1nc(N)nc(N)n1-c1ccc(S(N)(=O)=O)cc1`, the activity, negative = inhibition was 36.5% [at 11.4 µM]. As for `C[C@H]1[C@@H](O)[C@@H](C)\C=C/C=C\C=C/C=C\C=C/C=C\C=C/[C@@H](O[C@H]2O[C@@H](C)[C@@H](O)[C@@H](N)[C@@H]2O)C[C@@H]2O[C@](O)(C[C@@H](O)C[C@@H](O)[C@@H](O)CC[C@@H](O)C[C@@H](O)CC(=O)O[C@H]1C)C[C@@H](O)[C@H]2C(=O)O` (stereo in doubt), the AC50 result was “inactive”. For `Cc1cccc(CNc2nc(-c3ccoc3)nc3ccccc23)c1`, the half-maximal activity concentration (AC50) is 7.94 µM (active).

For `O=C(CCNC(=O)Cn1ccc2ccccc2c1=O)NCCCN1CCN(c2ccc(F)cc2)CC1`, the AC50 entry was “inactive”.

Regarding `CCOC(=O)CCN1C(=O)[C@H]2[C@H]3[C@H](O)[C@H](O)C/C(=N/OC/C=C(\C)CCC=C(C)C)[C@@H]3CC[C@@H]2C1=O`, the activity, negative = inhibition was 6.34% [at 11.4 µM]. Consider `NNCCc1ccccc1`, for which the half-maximal activity concentration (AC50) was 794 nM (active) and 316 nM (active). For the compound `Fc1ccccc1OCCCCSc1ncccn1`, the AC50 is 3.98 µM (active). `CCOc1c2ccc(C(=O)NCc3ccco3)cc2nn1CC`: the AC50 result was “inactive”.

Take `C#CCSc1nnc(-c2cc3c(C(F)(F)F)nn(C)c3s2)n1C`: the AC50 result was “inactive”. Consider `O=C(COC(=O)c1cccc(S(=O)(=O)N2CCN(c3ccccc3)CC2)c1)NCc1ccco1`, for which the AC50 was 0.708 µM (active). Same read-out and setting: as for `CCNc1ncc2nc(-c3ccc(Cl)cc3)c(=O)n(C[C@H]3CCCO3)c2n1`, the entry is “inactive”. Still for that read-out and setting: next, `Nc1nc(-c2ccccc2)cc(-c2ccccc2O)n1`: 10 µM (active); `c1cc(CN2CCCCC2)cc(OCCCNc2nc3ccccc3s2)c1`: “inactive”; `COc1cccc(Nc2ncc(C(=O)O)c3ccccc23)c1`: “inactive”. For `CSc1ccc(CNc2ccc(C)c(C)c2)cc1`, the AC50 was 0.0316 µM (active). On to `COc1ccc(-c2cc(C(F)(F)F)nc(N3CCN(C)CC3)n2)cc1OC`, for which the AC50 entry was “inactive”. Consider `COc1cc(CNC(=O)CCCC/C=C\C(C)C)ccc1O`, for which the AC50 was 7.94 µM (active). In the case of `O=S(=O)(c1ccccc1S(=O)(=O)N1CCCCC1)N1CCCCC1`, the AC50 was 22.4 µM (active).

As to `COc1ccc(Nc2cc(=O)n(C3CCCCC3)c(=O)[nH]2)c(OC)c1`, the concentration at half-maximal activity (AC50) is 10 µM (active).

For the compound `COc1ccc2c(CC(=O)NCC3CCC(C(=O)O)CC3)cc(=O)oc2c1` (stereo not drawn), the AC50 result is “inactive”. Same read-out and setting: next, `CC(=O)N1CCC2(CC1)CN(C(c1ccccc1)c1ccccc1)C2`: “inactive”.

`O=C(O)CCC(=O)Nc1ccc2ccccc2c1`: the activity, negative = inhibition was -18.3% [at 11.4 µM]. `Cc1nc(C(=O)Nc2cccc(Cl)c2Cl)nn1-c1cc(OC(C)C)c(Cl)cc1Cl`: the AC50 is 7.08 µM (active). `Cc1cc(C(C)(C)C)cc(CNC2CCCCC2)c1O`: the AC50 was 0.02 µM (active). With `O[C@@H](C1=C/C(=C\c2ccncc2)c2ccccc21)c1ccncc1`, the AC50 was 0.158 µM (active).

With `O=C(O)CN1CCN(Cc2ccc(F)cc2Cl)C1=O`, the AC50 was 5.01 µM (active). For `COc1ccc(-c2n[nH]c(C)c2-c2ccc(Cl)cc2)c(O)c1`, the AC50 is 2.51 µM (active). On to `Cc1ccc(C(=O)N2CCN(c3ccc(C(F)(F)F)cn3)CC2)cc1`, for which the AC50 is 25.1 µM (active). Consider `N#Cc1cc(-c2ccccc2)cnc1Sc1ccc(Cl)cc1`, for which the AC50 is 4.47 µM (active). `COc1cccc(NC(=S)N(CCc2nc3cc(C)c(C)cc3[nH]2)Cc2cccnc2)c1`: the AC50 was 3.98 µM (active).

For the compound `Cc1ccc(S(=O)(=O)N[C@H](C(=O)O)C(C)C)cc1`, the activity, negative = inhibition is 4% [at 11.4 µM].

Consider `COC(=O)[C@@]1(Cc2ccccc2)[C@H]2c3cc(C(=O)N4CCCC4)n(Cc4ccc(C)o4)c3C[C@H]2CN1C(=O)c1ccccc1`, for which the AC50 is 2.51 µM (active). Take `c1cncc(CNc2nc(-c3ccc4c(c3)OCO4)nc3ccccc23)c1`: the AC50 is 10 µM (active). Regarding `Nc1ccc(S(=O)(=O)c2ccc(NC(=O)c3cccnc3)cc2)cc1`, the activity, negative = inhibition is 3.12% [at 11.4 µM]. Still for that read-out and setting: as for `CN1CCN(Cc2nc3cccc4c3c([n+]2[O-])-c2ccccc2-4)CC1`, the figure is -13.4% [at 11.4 µM]; as for `CC(C)=NO[C@@H](C)c1cn([C@H](CO)Cc2ccccc2)nn1`, -12.3% [at 11.4 µM] and -23.6% [at 11.4 µM]. With `O=C1C(=O)c2ccccc2C(O)=C1C(C1=C(O)c2ccccc2C(=O)C1=O)c1ccc(Cl)cc1`, the AC50 was 3.98 µM (active). `Cc1nc(-c2c(C(F)(F)F)noc2-c2ccc(O)cc2O)cs1`: the AC50 is 1.26 µM (active).

As for `CCOCC(=O)Nc1c(C(=O)Nc2ccccc2OC)oc2ccccc12`, the AC50 entry was “inactive”. As to `CC(C)c1ccc(/C=C2\C=C(c3ccc4ccccc4c3)OC2=O)cc1`, the activity, negative = inhibition is -31.6% [at 11.4 µM]. As for `O=C(Nc1ccccc1)N1CC2(CCN(C(=O)c3cnccn3)CC2)C1`, the AC50 entry was “inactive”. Regarding `CN(C)C(=O)c1ccc(-c2nccc(NCc3ccccc3)n2)cc1`, the AC50 entry is “inactive”.

Consider `O=C1c2cccc3c(Nc4ccccc4Cl)c([N+](=O)[O-])cc(c23)C(=O)N1CCO`, for which the AC50 was 3.98 µM (active). In the case of `O=C(N/N=C1/C[C@@H](O)[C@@H](O)[C@@H]2[C@@H]3C(=O)N(Cc4ccccc4)C(=O)[C@H]3CC[C@@H]12)OCc1ccccc1`, the activity, negative = inhibition was 9.42% [at 11.4 µM].

On to `CCn1cc(C(=O)O)c(=O)c2cc(F)c(N3CCN[C@@H](C)C3)c(F)c21`, for which the AC50 entry is “inactive”. Take `OCCNc1ncnc2c1ncn2[C@@H]1O[C@@H](CO)[C@H](O)[C@@H]1O`: the activity, negative = inhibition was 32.5% [at 11.4 µM].

Take `C[C@@H](CN(C)C)CN1c2ccccc2CCc2ccccc21`: the AC50 entry is “inactive”. As for `O=C(Cc1ccccc1)NC(=S)Nc1cc(C(F)(F)F)ccc1Cl`, the AC50 is 0.708 µM (active).

Take `CC(C)c1ccc(/C(C(=O)O)=C(\O)C(=O)O)cc1`: the activity, negative = inhibition is -8.84% [at 11.4 µM].

In the case of `O=C(Nc1cccc(C(F)(F)F)c1)C1CCCN1S(=O)(=O)c1cccc2cccnc12` (stereo not drawn), the AC50 was 11.2 µM (active). Same read-out and setting: next, `C[C@@](Cc1ccc(O)c(O)c1)(NN)C(=O)O`: “inactive”. With `COc1ccc(O[C@H]2C=C[C@@H](c3ccccc3)O[C@H]2COC(=O)CC/C(C)=N\O[C@@H](C)c2cn([C@H]3COC[C@H]3O)nn2)cc1`, the AC50 was 2.51 µM (active). As for `CNc1ncncc1-c1ccccc1OC`, the AC50 entry was “inactive”.

With `Clc1ccc2c(c1)C1=C(C(c3ccncc3)O2)C(c2ccc(Br)cc2)n2ncnc2N1` (stereo not drawn), the AC50 is 0.708 µM (active). In the case of `CCC(CC)C(=O)Nc1cccc(/C(C)=N/NC(=O)c2c(Br)cnn2C)c1`, the AC50 result is “inactive”.

For `COC(=O)c1[nH]c2cc(OC)ccc2c1NC(=O)c1ccc2c(c1)OCO2`, the AC50 is 10 µM (active). In the case of `COc1cccc([C@@H]2Oc3ccc(Br)cc3C(=O)[C@H]2O)c1`, the AC50 was 3.16 µM (active). On to `COc1ccc([C@@H](C)c2cc3c(cc2O)OCO3)cc1`, for which the AC50 was 0.1 µM (active). In the case of `COc1cccc(-c2nc(NCCc3c[nH]c4ccc(OC)cc34)c3ccccc3n2)c1`, the AC50 was 1.58 µM (active).

For `Cc1ccc(S(=O)(=O)N[C@H]2COC(=O)C/C=C\[C@H](C)[C@@H](NS(=O)(=O)c3ccc(C)cc3)COC(=O)C/C=C\[C@@H]2C)cc1`, the activity, negative = inhibition is 18.4% [at 11.4 µM]. In the case of `CN(C)c1ccc(-c2cncnc2NCc2cccnc2)cc1`, the concentration at half-maximal activity (AC50) was 0.0316 µM (active). For `O=C(Nc1ccccc1)N1CC[C@@]2(CCCN(C(=O)c3cnccn3)C2)C1`, the AC50 result is “inactive”. As for `Cc1cccc2c(SCC(=O)NCC3CCCO3)nc(-c3ccc(F)cc3)nc12` (stereo not drawn), the AC50 is 1.26 µM (active). On the same count and under the same terms, next, `O=C(Nc1cccc2ccccc12)/C(=C/c1ccc([N+](=O)[O-])cc1)NC(=O)c1ccccc1`: 7.94 µM (active).

One may read the AC50 as the concentration at which the activity in the assay is half-maximal.
